The list is not random: actives were taken first. Their share in the collection is about 2.4%.
CHO-K1 Ca antag: M1 antagonist counterscreen hit in parental CHO-K1 cells; ATP-induced calcium, Fluo-8 fluorescence; inhibition, % at 3 µM; 0.6% of 360,000 active; AID 602250;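 active = inhibition above a per-plate cutoff, the plate's mean sample inhibition plus 3 SD, cut at about 24% in these data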;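 note: 0% = DMSO plus EC80 ATP and 100% = DMSO alone without ATP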
CHRM1 antagonist: human M1 muscarinic receptor antagonists, primary screen, CHO-K1 cells, Fluo-8 calcium fluorescence, 1536-well; Muscarinic acetylcholine receptor M1 (Homo sapiens), P11229; inhibition, % at 3 µM; AID 588852, 2011; CHO-K1 hM1, ACh EC80 antagonist; 1.3% of 360,000 active;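 active = percent inhibition above its own plate's cutoff, namely the mean of that plate's compound wells plus 3 SD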;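 note: peak over basal fluorescence ratio during 140 s after agonist addition; 0% = ACh EC80 plus DMSO and 100% = DMSO alone without agonist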
Target sequence (P11229 whole entry, looked up): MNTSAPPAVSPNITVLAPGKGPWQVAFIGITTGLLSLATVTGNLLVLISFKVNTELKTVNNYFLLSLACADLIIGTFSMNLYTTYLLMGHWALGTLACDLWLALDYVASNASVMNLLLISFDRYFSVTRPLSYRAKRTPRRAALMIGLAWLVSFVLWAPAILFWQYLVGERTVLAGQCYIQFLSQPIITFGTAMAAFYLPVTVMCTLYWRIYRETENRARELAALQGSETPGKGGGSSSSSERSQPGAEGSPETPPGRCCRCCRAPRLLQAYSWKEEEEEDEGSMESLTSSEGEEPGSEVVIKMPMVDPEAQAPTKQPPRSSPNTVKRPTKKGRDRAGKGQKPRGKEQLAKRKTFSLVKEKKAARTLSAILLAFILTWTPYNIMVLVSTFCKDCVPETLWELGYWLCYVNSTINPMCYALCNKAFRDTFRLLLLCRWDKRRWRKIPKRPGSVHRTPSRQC
M1 PAM: human M1 muscarinic receptor positive allosteric modulators, primary screen, CHO-K1 cells, Fluo-8 calcium fluorescence, 1536-well. Muscarinic acetylcholine receptor M1 (Homo sapiens), P11229. CHO-K1 hM1, ACh EC20; 0% = ACh EC20, 100% = maximal ACh. activation, % at 3 µM. 0.088% of 360,000 active. AID 588819, 2011; in the data active = activation above about 19%, passing the limit was not always enough
CHRM1 agonist: human M1 muscarinic receptor agonists, primary screen, Fluo-8 calcium fluorescence, CHO-K1 cells, HTS | Muscarinic acetylcholine receptor M1 (Homo sapiens), P11229 | CHO-K1 hM1, agonist mode; 0% DMSO, 100% acetylcholine EC100 | activation, % at 3 µM | 0.33% of 360,000 active | AID 588814, 2011;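 active = activation above the run's mean compound activation plus 3 SD, cut at about 16% in these data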;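 note: peak over basal fluorescence ratio within a 140 s kinetic read after compound addition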
M1 PAM parental: nonselective calcium activators in parental CHO-K1 cells, primary screen, counter-screen for M1 PAM project, cell-based, Fluo-8 calcium fluorescence, full deck, 1536-well; ATP EC20; 0% at ATP EC20, 100% at ATP max; activation, % at 3 µM; 0.02% of 360,000 active; AID 602247, 2012;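 active = activation above the run cutoff, the mean activation of all test compounds plus 3 SD, cut at about 40% in these data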;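 note: peak over basal fluorescence ratio in a 140 s read after ATP addition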
M1 ag parental: counter-screen for M1 agonists: effect in parental CHO-K1 cells; 0.48% of 360,000 active; activation, % at 3 µM; Fluo-8 calcium fluorescence; scaled to maximal ATP response, vehicle zero; in the data active = activation above about 15%;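 note: untransfected CHO-K1 host cells lacking M1 receptor as counterscreen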
An asterisk follows results filed as active.

SMILES	CHO-K1 Ca antag	CHRM1 antagonist	M1 PAM	CHRM1 agonist	M1 PAM parental	M1 ag parental
CN1CCN(/C=N/c2c(C#N)cnn2-c2ccccc2)CC1	-2.1	30.0*	-12.6	-3.4	4.3	0.1
Cc1nc(Cc2nnc(SC(C)C(=O)Nc3ccccc3)o2)cs1 (stereo not drawn)	-10.9	-26.4	13.4	-1.9	8.7	0.1
COc1cc2c(cc1OC)n(CC(=O)NC1CCCCCC1)n1c(C)cc(=O)nc21	-4.4	-20.8	14.3	-0.5	-0.2	0.3
CCOC(=O)NC(=O)/C(C#N)=C\Nc1sccc1C(=O)OC	0.1	3.3	6.4	0.1	8.7	18.1*
COc1ccc(Cl)cc1-c1nc(-c2ccc(NC(=O)c3ccncc3)cc2)no1	-1.5	0.4	1.5	-3.2	17.9	0.2
COc1ccc(N(CC(=O)Nc2ccc(OC)c(Cl)c2)S(=O)(=O)c2c(C)noc2C)cc1	-4.7	3.3	-3.4	-1.4	16.1	2.9
CC1(NC(=S)Nc2ccc(NC(=S)NC3(C)CCS(=O)(=O)C3)cc2)CCS(=O)(=O)C1 (stereo not drawn)	-1.9	-7.2	5.6	16.8*	13.9	1.1
COc1cc2cc(C(=O)N3CCOCC3)cc(-c3ccc(C)cc3)c2cc1OC	-3.5	-14.8	6.9	0.2	3.6	0.9
CCOc1ccccc1N1CCN(C(=S)NCc2ccc(Cl)cc2)CC1	-2.8	12.7	-4.0	-1.6	13.5	17.6*
COc1ccc(CNC[C@@H](CCCCN(C)Cc2ccc(OC)cc2)N2C[C@H](c3ccccc3)N(CCc3ccc(Cl)c(Cl)c3)C(=O)C2=O)cc1	-3.2	7.4	-5.4	21.3*	4.1	30.0*
Cc1ccccc1NS(=O)(=O)c1ccc2c3c(cccc13)C(=O)N2C	-18.0	3.2	2.5	1.8	7.9	5.0
COCCC(=O)N1CCC(Oc2ccc(C(=O)NC3CCOC(C)(C)C3)cc2)CC1 (stereo not drawn)	-12.6	-10.5	-0.3	-3.4	-4.8	0.4
CSc1cccc(NC(=S)N(CCCN2CCCC2)Cc2cccn2Cc2ccc(Cl)cc2)c1	1.5	7.5	-6.6	-3.3	8.3	2.1
CCOC(=O)C1=C(COC(=O)COc2ccc(C(=O)CC)cc2)NC(=O)NC1C (stereo not drawn)	11.7	12.7	-8.5	4.4	-11.3	16.6*
COc1ccc(N(CC(=O)NC2CCCCC2)C(=O)CCCC(=O)Nc2ccccn2)cc1	-12.8	-8.0	8.7	-2.5	4.6	1.1
O=C(CNS(=O)(=O)c1ccc(Br)s1)NCc1ccc(F)cc1	-16.3	0.9	-5.6	-8.9	7.3	3.2
C=CCN(CC=C)S(=O)(=O)c1ccc2nc(NC(=O)C(C)C)sc2c1	-14.5	-5.5	-5.6	23.9*	43.3*	33.2*
CCOc1cccc(OCCCCN2CCCCC2)c1	-8.4	19.3*	-23.2	-6.9	3.1	0.4
COc1ccc(NC(=O)Nc2cc(C)cc(C)c2)cn1	-2.6	-7.7	4.2	1.1	0.3	5.1
Cc1cc(C)c2c(CN3CCN(Cc4ccc5c(c4)OCO5)CC3)cc(=O)oc2c1	-9.8	32.6*	-27.0	-6.6	18.3	0.7
CCN(CC)CCSc1nc2ccccc2n1Cc1ccccc1	-17.2	90.3*	-30.0	-9.4	18.6	1.1
Cc1ccc(OCC(=O)Nc2ccccc2C(=O)N2CCCC2)cc1	-9.3	-6.3	1.8	0.1	-7.6	3.9
CN(CCCCOc1ccc(F)cc1)Cc1ccccc1	-14.3	11.9	-12.2	-7.3	15.5	0.8
CC(OC(=O)c1ccccc1NCCO)C(=O)NCC(=O)Nc1ccc(F)c(F)c1F (stereo not drawn)	-1.3	-3.5	0.9	-2.5	-3.6	1.3
CC(C)(C)c1cc(C2=CSC3=NCCN23)cc(C(C)(C)C)c1O	-4.8	36.3*	-25.9	-10.0	9.2	2.5
SMILES	CHO-K1 Ca antag	CHRM1 antagonist	M1 PAM	CHRM1 agonist	M1 PAM parental	M1 ag parental
COc1cc(N2C(=O)c3ccccc3C2=O)c(Cl)cc1C(=O)OCC(=O)NCc1ccco1	28.2*	-28.7	-6.1	-4.9	-8.9	0.2
CCOc1ccc2[nH]c3c(N4CCc5ccccc5C4)ncnc3c2c1	-4.7	-11.7	21.4	0.0	7.2	2.2
C(=N\Nc1nc(-c2ccccc2)cs1)/c1ccncc1	-8.8	-5.5	9.4	-11.7	22.4	0.8
O=C(CN1CCN(CC(=O)c2ccc(Cl)cc2)CC1)c1ccc(Cl)cc1	-13.2	-5.5	0.3	-2.4	8.0	0.7
O=Nc1c(O)n(Cc2ccc(Cl)c(Cl)c2)c2ccccc12	-10.2	-23.4	24.5*	19.4*	21.4	0.8
Cc1c(-c2ccccc2)oc2c(C(=O)OCC(=O)Nc3ccc(F)cc3)cccc2c1=O	-7.9	1.8	-5.4	-3.9	6.5	-0.2
O=C(CSc1n[nH]c(=O)n1C1CC1)Nc1ccccc1	5.6	-1.2	6.1	-1.6	14.8	0.2
Cn1cccc1/C=C1\CC(C(C)(C)C)C/C(=C\c2cccn2C)C1=O (stereo not drawn)	24.5*	-1.2	2.8	-2.3	-8.7	-0.4
O=C(O)c1ccccc1-c1ccc(/C=C/c2cc(C(F)(F)F)[nH]c(=O)n2)o1	22.4	6.7	-14.9	7.4	-13.4	26.1*
Cc1ccc(OC(F)F)c(NC(=O)Nc2cccc(C(F)(F)F)c2)c1	5.9	27.7*	-21.9	-4.9	-3.0	7.3
CCOC(=O)C1C(=O)NC(C(=O)OCC)(C(=O)OCC)C1CC (stereo not drawn)	-11.4	1.6	-1.0	-3.9	9.1	0.1
c1ccc(COc2ccc(Nc3ncnc4nc[nH]c34)cc2)cc1	24.5*	-3.4	1.4	10.3	-0.4	1.4
COc1ccc(C(=O)C2CCCN(Cc3cnc(N4CCOCC4)s3)C2)cc1F (stereo not drawn)	-5.3	-15.8	0.3	0.2	15.1	28.9*
CC(C)c1c(C(=O)N/N=C/c2ccc(C(F)(F)F)cc2)nnn1-c1nonc1N	-19.8	-18.4	20.6	21.0*	36.3	11.5
O=C(CN1CCOCC1)Nc1cccc(C(=O)Nc2cccc(C(F)(F)F)c2)c1	0.0	-4.8	5.0	-0.7	6.0	1.2
COc1ccccc1/C=C/C=NC1C(=O)N(c2ccccc2)[N+](C)=C1C (stereo not drawn)	-1.8	5.3	-4.2	-6.4	2.4	1.2
NS(=O)(=O)c1ccc(CCNC(=O)c2ccc(C#CC3(O)CCCCC3)cc2)cc1	19.7	38.4*	-21.9	0.0	0.1	5.6
COc1ccc(C(=O)Nc2cccc(C)c2)cc1S(=O)(=O)N1CCOCC1	-17.4	-2.5	4.2	-5.3	7.7	1.6
CCOc1ccc(-c2nc3scc(-c4cccs4)c3c(=O)[nH]2)cc1	-14.8	1.4	-0.8	-4.8	-9.8	0.2
